Screens as filed in PubChem.
Granule exo inh – LAMP-1 surface exposure blockers, TALL-104 cells – cell-based, flow cytometry, MLPCN library, primary screen | inhibition, % at 10 µM | TALL-104 LAMP-1 surface exposure; cells stimulated with thapsigargin and PMA | hit rate 0.66% among 360,000;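 active means inhibition above about 55%, limit read from the data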
TLR4-MyD88 BLA – inhibitors of TLR4-MyD88 association in cells, primary screen, cell-based, HeLa CL3-4, BLA complementation, FRET ratio; Toll-like receptor 4 (Homo sapiens) + Myeloid differentiation primary response protein …; HeLa CL3-4 TLR4/MyD88 BLA complementation; inhibition, % at 8.4 µM; hit rate 0.18% among 200,000; AID 861, 2007; in the data active means inhibition above about 25%;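 further: 0% = vehicle and 100% = reference inhibitor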
TLR9-MyD88 block – inhibitors of TLR9-MyD88 association in cells, primary screen, cell-based, CHO, BLA complementation, fluorescence; Toll-like receptor 9 (Homo sapiens) + Myeloid differentiation primary response protein …; inhibition, % at 4.98 µM; hit rate 0.21% among 340,000; CCF4 FRET ratio;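 active means inhibition above the mean over all tested compounds plus 3 SD, cut at about 21% in these data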;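 further: 0% = DMSO only wells and 100% = clavulanate BLA inhibitor control wells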
PRMT1 FP inh – PRMT1 methyltransferase inhibitors, primary screen, biochemical, fluorescence polarization. recombinant PRMT1, activity-based probe fluorescence polarization. Protein arginine N-methyltransferase 1 (Homo sapiens), Q99873. hit rate 1.3% among 370,000. inhibition, % at 2.79 µM;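 active means inhibition above about 21% made by adding two undisclosed values, limit read from the data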
ABHD5-PLIN5 inh – ABHD5-PLIN5 interaction inhibitors, primary screen, cell lysate, split luciferase complementation, luminescence; inhibition, % at 4 µM; Split G. princeps luciferase complementation, 4 h; AID 602281, 2012; hit rate 0.78% among 360,000;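 active means inhibition above the mean inhibition across every tested compound plus 3 SD, cut at about 22% in these data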;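 further: 0% = DMSO only wells and the 100% control is not disclosed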
NOD2 RIPK2 PPI – NOD2-RIPK2 binding disruptors in cells, primary screen, fluorescence, CHO cells, BLA complementation | Receptor-interacting serine/threonine-protein kinase 2 (Homo sapiens), O43353 | CCF4 ratio | inhibition, % at 4.98 µM | hit rate 0.38% among 360,000 | AID 624267, 2012; in the data active means inhibition above about 21%;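 further: 0% = vehicle only and 100% = reference blocker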
Exocytosis CP01 – inhibitors of lytic granule exocytosis, confirmation, TALL-104 cells, flow cytometry, Cherry Pick01 | shares compounds with Granule exo inh | LAMP-1 externalization; stimulated with PMA plus thapsigargin | inhibition, % at 10 µM | hit rate 11% among 1,500 | AID 651954, 2012; in the data active means inhibition above about 60%;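 further: 0% = stimulated vehicle wells and 100% = unstimulated wells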
Starred values were filed as active, the others as inactive; nt = no result shown. The list is not random: actives were taken first. Their share in the collection is about 2.6%.

SMILES | Granule exo inh | TLR4-MyD88 BLA | TLR9-MyD88 block | PRMT1 FP inh | ABHD5-PLIN5 inh | NOD2 RIPK2 PPI | Exocytosis CP01
CCC(C)[C@H](NC(=O)[C@H](Cc1ccccc1)NC(=O)OC(C)(C)C)C(=O)NCc1ccccc1Br (stereo not given in full) | nt | nt | nt | 9 | nt | nt | nt
Cn1nnnc1SCC(=O)Nc1nc2c(s1)CCCC2 | -2 | 15 | -1 | -1 | -6 | 0 | nt
COc1ccc(Cc2c(-c3ccco3)nc3c(C)cc(Br)cn23)c(C)c1 | -5 | nt | nt | 7 | 5 | -2 | nt
CCOC(=O)c1nn(-c2ccccc2)c(=O)c2c(NC(C)=O)scc12 | 12 | -13 | 1 | 6 | -1 | -5 | nt
COc1ccc(C(c2nnnn2-c2ccc(OC)cc2)N2CCN(C/C=C/c3ccccc3)CC2)cc1 (stereo not given) | 19 | nt | nt | -5 | 7 | -1 | nt
Cc1ccc2oc(=O)n(CCOc3ccccc3C)c2c1 | 64* | 1 | 5 | 4 | 4 | -10 | -13
Cc1oc(-c2ccc(Cl)cc2)nc1CS(=O)CC(=O)NCCCN1CCN(Cc2ccccc2)CC1 (stereo not given) | 75* | nt | -5 | 0 | -1 | -1 | -8
O=C(CC(O)(c1ccccc1)C(F)(F)C(F)F)c1cccs1 (stereo not given) | 6 | 10 | 5 | -2 | -2 | 0 | nt
N#C/C(C(=O)NCc1ccco1)=C1/SC(Cc2ccc(Cl)cc2)C(=O)N1c1ccccc1 (stereo not given) | 10 | 1 | -5 | -1 | 9 | -5 | nt
O=C(OCc1cnc(Cl)s1)c1ccccc1Cl | -1 | -15 | -2 | 2 | -2 | 5 | nt
O=C(NC1CCCCC1)OC[C@@H]1CSCCS(=O)(=O)N1 | nt | nt | nt | 1 | nt | nt | nt
CCOc1ccc(-n2ccnc(SCC(=O)NC3CCCC3)c2=O)cc1 | -4 | nt | 0 | 9 | -9 | -12 | nt
COc1cccc(C2Nc3ccccc3C(=O)N2c2ccc(F)cc2)c1O (stereo not given) | 66* | nt | -4 | 4 | 2 | -15 | -10
CSc1ncc(Cl)c(C(=O)Nc2cccnc2)n1 | 79* | nt | -3 | 2 | 7 | 3 | -4
COC1=CC(=O)c2c(ccc3ncnc(N)c23)C1=O | 88* | nt | 2 | 5 | 55* | -7 | 14
CCOC(=O)c1c(CN2CCN(CCO)CC2)n(-c2ccccc2)c2cc(Br)c(O)cc12 | 79* | nt | -2 | 1 | 11 | 17 | -1
O=C(CSc1nccc(=O)[nH]1)Nc1ccc(Br)c(Cl)c1 | -1 | -5 | 0 | 0 | 1 | 2 | nt
CCOc1ccc(C(=O)CCN2CCCCC2)cc1 | 93* | 8 | -6 | 15 | 1 | 10 | -11
O=C(NC1CCCC1)c1ccc2c(c1)N(Cc1ccccc1)CCS2 | 70* | nt | 9 | 3 | -1 | -7 | -5
O=C(NCC(O)c1ccccc1)c1ccc(Cl)c(S(=O)(=O)N2CCCCC2)c1 (stereo not given) | 10 | nt | 4 | 1 | -1 | 2 | nt
O=C(NCC1CCCO1)c1cc(S(=O)(=O)Nc2ccc(Br)cc2)ccc1Cl (stereo not given) | 83* | -7 | -3 | -2 | -9 | -14 | -5
CC[C@@H]1C(=O)[C@H](Cc2ccccc2)[C@H]2CCCC(=O)N3CC[C@@H]1[C@@H]23 | 63* | nt | -7 | -2 | -2 | 0 | -14
CCc1ccc(-c2cc(C)no2)cc1S(=O)(=O)N1CCOc2ccccc21 | 89* | nt | 12 | 1 | -2 | 3 | -2
Cc1ccc(OCc2nnc(SCC(=O)Nc3ccccc3-c3ccccc3)n2Cc2ccco2)cc1 | nt | nt | nt | 13 | nt | nt | nt
CCCCOn1c(C)c(C(=O)OCC)c2c3nonc3ccc21 | 87* | -3 | 3 | -3 | -11 | 5 | 36
O=C(CCS(=O)(=O)c1ccccc1)N(CCCN1CCOCC1)c1nc2ccccc2s1 | 58* | nt | 3 | 4 | -3 | 2 | -9
